A selection: hits, their analogues and other compounds. The true share with any hit is near 21%.
Pf growth 48h: inhibits P. falciparum growth in the first generation, 48 h; P. falciparum luciferase growth in erythrocytes, 48 h; Potency, µM (highest dose often 28.7 µM), for inactives: at the highest dose activity change, negative = inhibition, usual class: inhibitors; 5.9% of 310,000 active; active = well fitted inhibition curve with a large enough effect; inconclusive = small, poorly fitted or top-dose-only effect, or another doubt; inactive = no such curve, though single readings can be large or run the other way; also: potency is read from the fitted curve at half-maximal effect; % is scaled to controls: 0 for no effect and ±100 for the full control effect
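Read-out is firefly luciferase luminescence from an integrated reporter in P. falciparum, so falling signal marks reduced parasite growth. Infected erythrocytes were at 2% hematocrit and 0.1% parasitemia (final) in Albumax-supplemented RPMI 1640.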
Shiga inhibitor: inhibitors of Shiga toxin in Vero cells; AID 2315; 9.2% of 290,000 active; inhibition, % at 38.7 µM; Vero cells, Shiga toxin protein synthesis inhibition reporter; in the data active = inhibition mostly above about 28%, no sharp cut-off; inactive = mostly below about 43%; also: 0% is about no effect
NS1 function inh: influenza NS1 inhibition | Potency, µM (titrated, usually from 46.1 µM), inactives show at the highest dose activity, positive = more growth | 0.4% of 270,000 active; also: potency is read from the fitted curve at half-maximal effect; actives are rising curves; nearly all actives have a fitted effect of over 50% in size
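S. cerevisiae expressing influenza A NS1, grown in glucose, washed, then diluted 1:100 into pH 6.0 -URA galactose medium with 23 nl compound. Growth recovery read as OD600; NS1-free strain serves as control.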
CHX counter: counter-screen for Shiga toxin inhibitors: cycloheximide protein synthesis inhibition; 12% of 300,000 active; AID 2314; cell reporter, cycloheximide protein synthesis inhibition counterscreen; max response, %; in the data active = max response mostly above about 13%, no sharp cut-off; inactive = mostly below about 14%; also: read at 38.3 µM for the half of the compounds with a filed dose; 0% is about no effect
Pf growth 96h: P. falciparum growth inhibition at 96 hours | P. falciparum luciferase reporter growth, 96 h | Potency, µM (top dose mostly 28.7 µM), inactives show at the highest dose activity change, negative = inhibition, hits mostly inhibitors | 6.9% of 320,000 active | AID 504834; active = well fitted inhibition curve with a large enough effect; inconclusive = small, poorly fitted or top-dose-only effect, or another doubt; inactive = no such curve, though single readings can be large or run the other way; also: potency is read from the fitted curve at half-maximal effect; % is scaled to controls: 0 for no effect and ±100 for the full control effect
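P. falciparum expressing integrated firefly luciferase, in erythrocytes at 2% hematocrit, 0.05% parasitemia, incubated with compounds 96 h at 37 C, 5% CO2. Growth inhibition read as loss of luminescence; two-generation exposure targets delayed-death apicoplast inhibitors.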
SARS PLpro yeast: inhibitors of SARS-CoV papain-like protease in yeast. S. cerevisiae expressing SARS-CoV PLpro, growth rescue. Potency, µM (top dose mostly 32.9 µM), without a hit: at the top dose activity, positive = growth rescue, most hits filed as activators. 0.19% of 330,000 active. AID 485353; also: potency is read from the fitted curve at half-maximal effect; 0% is about no effect; nearly all actives have a fitted effect of over 55% in size
An asterisk follows results filed as active; i = inactive; ? = inconclusive; . = no result given; [ ] = another dose, or the depositor's remark. Unless noted, calls follow the shape of the full dose curve.

SMILES | Pf growth 48h | Shiga inhibitor | NS1 function inh | CHX counter | Pf growth 96h | SARS PLpro yeast
Cc1nc2cccc(C)n2c(=O)c1Cl | ? | 8.5 | -0.7% | -2.1 | . | 4.7%
Clc1cccc(N/N=C/c2ccc(N3CCOCC3)s2)c1 | ? | 17.5 | 10.0% | 22.8* | ? | -58.6%
COC(=O)CC/C(=N/Nc1ccc(Cl)c(Cl)c1)C(=O)OC | 22.3% | 0.2 | . | -1.6 | 20.3% | -6.2%
Cc1ccccc1NC(=O)CC1SCCNC1=O (stereo not drawn) | -1.3% | 14.7 | 0.1% | 0.3 | 25.6% | 3.6%
COc1ccc(CCNC(=O)c2coc(=O)c(Br)c2)cc1 | 5.1% | 70.9* | 2.0% | 25.8* | 0.0% | 1.1%
O=C(COC(=O)c1ccc([N+](=O)[O-])o1)Nc1ccc(N2CCOCC2)cc1 | . | . | . | . | . | -13.3%
CCC(C)(C)NC(=O)C(c1cccc(OC)c1OC)N(Cc1ccc(OC)cc1)C(=O)CCC(=O)Nc1cc(C)on1 (stereo not drawn) | 8.28µM* | -5.1 | -6.7% | -1.9 | 9.0% | -1.0%
C[N+]12CCCC[C@@H]1CCC(=C(c1cccs1)c1cccs1)C2 (stereo partly drawn) | 4.26µM* | . | . | . | -9.0% | .
Cc1cccc(-c2noc(CCCC(=O)NCC3CCCO3)n2)c1 (stereo not drawn) | 9.0% | 28.2 | 5.7% | -1.8 | 11.4% | 2.0%
Cc1ccc2nc(-c3ccccc3)c(CC(=O)O)c(C(=O)O)c2c1 | -17.7% | 26.6 | . | 11.3 | 106.2% | -0.1%
CCOc1ccc(NC(=S)NN(C)C(=S)Nc2ccc(OCC)cc2)cc1 | 11.3% | 1.9 | -0.8% | -1.1 | -2.7% | -6.6%
C[C@@](N)(/C=C\c1ccccc1)C(=O)O | . | . | 2.8% | . | . | .
COc1cccc(N2CCN(CC(=O)c3c[nH]c4ccc(OC)cc34)CC2C)c1 (stereo not drawn) | 11.7µM* | 9.9 | ? | 6.3 | ? | 9.5%
CC(C)C1Oc2ccccc2N(CC(=O)N2CCOCC2)C1=O (stereo not drawn) | 29.8% | -4.5 | 1.6% | -4.3 | 2.5% | 4.1%
CC(=O)Oc1cccc(/C=C2\C=C(c3ccc(C)cc3)OC2=O)c1 | -0.6% | 54.9 | 0.0% | 17.2* | 1.4% | -2.3%
O=C(CCN1C(=O)C2CCCCC2C1=O)Nc1ccc(F)c(F)c1F (stereo not drawn) | 50.2% | 7.0 | -0.1% | -2.6 | 91.9% | 2.7%
COc1ccccc1/C=C1\SC(=O)N(CCC(=O)N2CCCCC2CCO)C1=O (stereo not drawn) | ? | 17.8 | 6.5% | -6.6 | 9.28µM* | -1.2%
Cc1nn(-c2ccccc2)c(=S)c2ccccc12 | -6.0% | 60.1* | 1.6% | 19.9* | 32.1% | 15.7%
COc1ccc(N(C(=O)c2cnccn2)C(C(=O)NC2CCCCC2)c2ccccc2)cc1 (stereo not drawn) | -16.3% | -19.8 | -12.6% | 5.9 | -14.3% | 0.6%
CC1=CC(C)C2COC(c3ccc[n+](C)c3)C1C2C (stereo not drawn) | 14.7µM* | -6.3 | 5.7% | 0.8 | ? | -12.1%
Cc1ccc(NC(=O)c2ccc([N+](=O)[O-])o2)c(C)c1 | ? | 79.5* | -6.7% | 37.7* | -30.8% | -0.9%
Cc1nn(-c2ccc3ccccc3c2)c(=O)c2ccccc12 | 178.1% | 114.9* | -7.6% | 51.0* | 54.4% | -1.0%
COc1cc(/C=N/NS(=O)(=O)c2ccc3ccccc3c2)ccc1OCc1ccc(C(=O)O)cc1 | 478.3% | 118.8* | -5.3% | 63.1* | i | -0.3%
c1ccc(COc2cccc(CNCc3ccccn3)c2)cc1 | -13.8% | 64.8* | 8.5% | 33.6* | -23.3% | 1.1%
C[C@H](NC(N)=O)C(=O)N1CCN(S(=O)(=O)c2ccc3ccccc3c2)CC1 | 19.6% | -3.5 | 9.4% | -6.6 | -16.3% | 1.2%
SMILES | Pf growth 48h | Shiga inhibitor | NS1 function inh | CHX counter | Pf growth 96h | SARS PLpro yeast
CC(C)[C@@]1(c2ccccc2)ON(c2ccccc2C(F)(F)F)C1=O | 1.65µM* | . | . | . | ? | 3.7%
Cc1nc2ccc(NC(=O)C3CCN(S(=O)(=O)c4cccs4)CC3)cc2s1 | ? | 18.4 | -3.1% | 2.4 | 9.28µM* | -3.3%
CC1=CC(=O)C=C(C)C1=NOC(=O)/C=C\c1ccccc1 | -1.5% | -2.5 | 4.3% | -4.2 | 2.6% | -12.3%
COC(=O)c1ccc(N=NNc2ccccc2)cc1 | 109.4% | 131.3* | -1.0% | 53.3* | ? | -10.6%
Cn1cc(S(=O)(=O)Oc2ccccc2)c(=O)n(C)c1=O | ? | -9.6 | . | -2.4 | ? | 2.9%
CCN(CC(=O)Nc1ccc(Cl)c(S(=O)(=O)N(C)C)c1)CC(=O)NC(C)C | -25.6% | -7.0 | . | 17.4 | ? | -1.0%
Cc1c(N=Cc2cc(Br)cc(Br)c2O)cccc1C(=O)O | 11.7µM* | -0.8 | -15.7% | 0.5 | ? | -30.3%
C[C@]12c3[nH]c4ccc(Cl)cc4c3CCN1C(=O)[C@@H](CC(=O)NCCC1=CCCCC1)C[C@@H]2C(=O)N1CCOCC1 | . | . | . | . | . | 4.7%
COC(=O)CSc1nc(-c2ccc(F)cc2)cc(C(F)(F)F)n1 | -5.9% | -1.4 | 13.5% | -0.2 | -19.5% | -1.1%
CCOc1ccc(NC(=O)CCc2nnc3ccc(N4CCC(C)CC4)nn23)cc1 | 9.28µM* | -11.5 | -8.2% | 6.8 | ? | 1.0%
CC(C)[C@]1(c2ccc(Cl)cc2)ON(c2ccccc2C(F)(F)F)C1=O | 1.85µM* | . | . | . | 1.65µM* | 3.5%
CN1C(=O)NC(c2ccccc2)C2=C1CN(Cc1ccco1)C2=O (stereo not drawn) | 4.1% | 5.9 | -8.8% | -1.9 | 7.9% | -0.1%
CN(Cc1nc(-c2cccs2)no1)CC1COCCO1 (stereo not drawn) | 131.8% | 61.4* | -0.4% | 33.2* | ? | 0.6%
CCCCC(=O)Nc1nc(C)c(-c2csc(Nc3cc(Cl)ccc3OC)n2)s1 | 8.28µM* | 52.4 | ? | 2.8 | 4.65µM* | -3.8%
O=[N+]([O-])c1ccc(-c2cn(-c3ccccc3)c(=S)[nH]2)cc1 | 19.8% | 22.2 | 11.8% | -1.2 | 0.0% | 4.7%
CN(Cc1nc(-c2cccs2)no1)CC(O)c1ccccc1 (stereo not drawn) | 38.8% | 56.2* | -6.7% | 44.0* | 15.0% | 0.7%
CCOC(=O)c1c(C)[nH]c(C(=O)NNC(=O)c2ccc(Br)cc2)c1C | 84.4% | . | . | . | 70.5% | 5.5%
CCN(CC)S(=O)(=O)c1cccc(NC(=O)C(=O)c2c(-c3ccccc3)cc3ccccn23)c1 | . | -11.8 | 0.4% | -7.5 | 7.38µM* | -12.1%
Cc1cccc(OCC(=O)Nc2ccc3c(c2)OCO3)c1C | 7.9% | 67.1 | -34.7% | 55.1* | 2.9% | -9.8%
O=C(CCCN1C(=O)c2cccnc2Oc2ccc(Cl)cc21)N1CCCCC1 | ? | 4.4 | 2.9% | 5.2 | 13.1µM* | 0.4%
O=C(COc1ccccc1F)Nc1cc(S(=O)(=O)Nc2cccc(Cl)c2)ccc1O | ? | . | . | . | -29.8% | -1.8%
Cc1cc(C)c2c(n1)sc1c(=O)n(CC(=O)c3ccccc3)cnc12 | 48.7% | 30.5 | -2.0% | 19.3 | 56.6% | 4.5%

Compound activity deposited in PubChem by National Center for Advancing Translational Sciences (NCATS).
